Experimental findings from PubChem BioAssay (NCI) are described below.

Values joined by “and” are separate entries in the source; they are usually repeats but may differ in a detail not shown here. Identical values can stand only once. About 79,000 compounds went through this panel and 15% of them were active in at least one assay; those are over-represented in the sample as a whole. Some structures have more than one record in an assay (separate samples or runs), and their calls can disagree. Active and inactive are the calls of the source. Cut-off read from the data, not from the text of the source: active = growth inhibition above about 70%; inactive = the rest.

Assay [1] in a line: NCI Yeast Anticancer Drug Screen. Data for the rad50 strain (AID 155).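 Note: 0% = growth of vehicle-only cultures of the same strain.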 The note with it: S. cerevisiae rad50 strain growth inhibition, stronger effect = higher value. The procedure, abridged:
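Vehicle-treated cultures provide the reference for the growth inhibition reported for compound-exposed, repair-deficient yeast.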

A short description of assay [2]: NCI Yeast Anticancer Drug Screen. Data for the mec2-1 strain (AID 157). The note with it: S. cerevisiae mec2-1 strain, stronger effect = higher value. The procedure, abridged: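 Strain: mec2-1 (DNA repair/cell cycle alteration). Compound exposure, then growth measured; inhibition expressed relative to vehicle.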
Assay [3] is described as follows: NCI Yeast Anticancer Drug Screen. Data for the sgs1 mgt1 strain (AID 161).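 Note: 0% = growth of cultures given vehicle only.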 The note with it: S. cerevisiae sgs1 mgt1 strain, stronger effect = higher value. The procedure, abridged:
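Test agents were incubated with a DNA-repair-mutant yeast strain. Growth was then read and compared against vehicle-treated controls.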

Assay [4] is described as follows: NCI Yeast Anticancer Drug Screen. Data for the cln2 rad14 strain (AID 165).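 Note: 0% = growth equal to vehicle treated cultures.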 The note with it: S. cerevisiae cln2 rad14 strain, stronger effect = higher value. Put shortly: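 Compounds are applied to the cln2 rad14 yeast strain, and growth is then compared with that of vehicle-treated cultures to give inhibition.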
Assay [5] in a line: NCI Yeast Anticancer Drug Screen. Data for the bub3 strain (AID 167). The note with it: S. cerevisiae bub3 mutant strain, stronger effect = higher value. Put shortly: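 Mutant yeast screening strain plus compound; vehicle-treated cultures serve as the 0% inhibition reference.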
Assay [6] is described as follows: NCI Yeast Anticancer Drug Screen. Data for the mlh1 rad18 strain (AID 175). The note with it: S. cerevisiae mlh1 rad18 strain growth inhibition, stronger effect = higher value. Put shortly: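 Read-out is yeast growth inhibition, calculated against vehicle-only controls. The compound was applied to a strain engineered with DNA damage repair alterations.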
Setting [7] is: at 5.0 µM (retest, dose inferred, filed as 0.5).
Setting [8] is: at 50.0 µM (retest, dose inferred, filed as 5.0).

In the case of `O=C(NNc1ccnc2cc(Cl)ccc12)/C(=C/c1ccc2c(c1)OCO2)NC(=O)c1ccccc1`, the growth inhibition was 12% (inactive) in assay [1] (setting [7]); 71% (active) in assay [1] (setting [8]); 90.7% (active) in assay [1] (at 50.0 µM); -18% (inactive) in assay [2] (setting [7]); 46% (inactive) in assay [2] (setting [8]); 77.3% (active) in assay [2] (at 50.0 µM). Also, the growth inhibition in assay [3] (setting [7]) was -4% (inactive); in assay [3] (setting [8]), 47% (inactive); in assay [3] (at 50.0 µM) it was 86.8% (active); in assay [4] (setting [7]), 2% (inactive); in assay [4] (setting [8]), 64% (inactive); in assay [4] (at 50.0 µM), 79.7% (active). Moreover, the growth inhibition in assay [5] (setting [7]) was -9% (inactive); in assay [5] (setting [8]), 83% (active); in assay [5] (at 50.0 µM), 58.9% (inactive); in assay [6] (setting [7]) it was -2% (inactive); in assay [6] (setting [8]), 71% (active); in assay [6] (at 50.0 µM), 93.1% (active).

Turning to `CC1CP(c2ccccc2)(c2ccccc2)(c2ccccc2)OC1(C(=O)c1ccccc1)c1ccccc1` (configuration not stated), the growth inhibition in assay [1] (setting [7]) is -1% (inactive); in assay [1] (setting [8]) it was 9% (inactive); in assay [1] (at 50.0 µM) it was 93.9% (active); in assay [2] (setting [7]), 8% (inactive); in assay [2] (setting [8]) it was 7% (inactive); in assay [2] (at 50.0 µM), 99.3% (active). Further, the growth inhibition in assay [3] (setting [7]) is -21% (inactive); in assay [3] (setting [8]), -1% (inactive); in assay [3] (at 50.0 µM), 99.3% (active); in assay [4] (setting [7]), -9% (inactive); in assay [4] (setting [8]) it was 2% (inactive); in assay [4] (at 50.0 µM), 98.9% (active). Further, the growth inhibition in assay [5] (setting [7]) was -1% (inactive); in assay [5] (setting [8]) it was 11% (inactive); in assay [5] (at 50.0 µM), 98.8% (active); in assay [6] (setting [7]), -15% (inactive); in assay [6] (setting [8]), 29% (inactive); in assay [6] (at 50.0 µM), 99.2% (active).

With `NC1=C(Cl)C(=O)c2ccccc2C1=O`, the growth inhibition is 6% (inactive) and 9% (inactive) in assay [1] (setting [7]); 97% (active) and 99% (active) in assay [1] (setting [8]); 87.5% (active) and 98.2% (active) in assay [1] (at 50.0 µM); 0% (inactive) and -30% (inactive) in assay [2] (setting [7]); 93% (active) and 98% (active) in assay [2] (setting [8]); 79.8% (active) and 93.6% (active) in assay [2] (at 50.0 µM). The growth inhibition in assay [3] (setting [7]) was 7% (inactive) and 10% (inactive); in assay [3] (setting [8]), 95% (active) and 97% (active); in assay [3] (at 50.0 µM) it was 91.4% (active) and 97.8% (active); in assay [4] (setting [7]), 15% (inactive) and 4% (inactive); in assay [4] (setting [8]), 61% (inactive) and 97% (active); in assay [4] (at 50.0 µM) it was 76.7% (active) and 78.8% (active). Also, the growth inhibition was 16% (inactive) and 7% (inactive) in assay [5] (setting [7]); 97% (active) and 98% (active) in assay [5] (setting [8]); 84.3% (active) and 95.5% (active) in assay [5] (at 50.0 µM); 8% (inactive) and 7% (inactive) in assay [6] (setting [7]); 96% (active) and 98% (active) in assay [6] (setting [8]); 88.5% (active) and 95.5% (active) in assay [6] (at 50.0 µM).

For the compound `NNc1nc2ccccc2s1`, the growth inhibition is 14% (inactive) in assay [1] (setting [7]); 34% (inactive) in assay [1] (setting [8]); 1.3% (inactive) and 47.8% (inactive) in assay [1] (at 50.0 µM); 10% (inactive) in assay [2] (setting [7]); 32% (inactive) in assay [2] (setting [8]); -37% (inactive) and 42.6% (inactive) in assay [2] (at 50.0 µM). The growth inhibition in assay [3] (setting [7]) is 2% (inactive); in assay [3] (setting [8]), 38% (inactive); in assay [3] (at 50.0 µM), 4.4% (inactive) and 72.5% (active); in assay [4] (setting [7]) it was 8% (inactive); in assay [4] (setting [8]), 3% (inactive); in assay [4] (at 50.0 µM), 0.55% (inactive) and 8.6% (inactive). In addition, the growth inhibition was 19% (inactive) in assay [5] (setting [7]); 45% (inactive) in assay [5] (setting [8]); 9.15% (inactive) and 89.6% (active) in assay [5] (at 50.0 µM); 37% (inactive) in assay [6] (setting [7]); 64% (inactive) in assay [6] (setting [8]); -7.35% (inactive) and 88.2% (active) in assay [6] (at 50.0 µM).

Consider `CC(=O)OC1COC(n2c(N)c(C#N)c(-c3ccccc3)c(C#N)c2=S)C(OC(C)=O)C1OC(C)=O` (configuration not stated), for which the growth inhibition was -10% (inactive) and 1% (inactive) in assay [1] (setting [7]); 3% (inactive) and 74% (active) in assay [1] (setting [8]); 25.8% (inactive) and 46% (inactive) in assay [1] (at 50.0 µM); -12% (inactive) and 1% (inactive) in assay [2] (setting [7]); 3% (inactive) and 57% (inactive) in assay [2] (setting [8]); 16.4% (inactive) and 40.7% (inactive) in assay [2] (at 50.0 µM). For the same compound, the growth inhibition in assay [3] (setting [7]) was -7% (inactive) and 2% (inactive); in assay [3] (setting [8]) it was 16% (inactive) and 48% (inactive); in assay [3] (at 50.0 µM), 73.2% (active) and 65% (inactive); in assay [4] (setting [7]) it was -18% (inactive) and 1% (inactive); in assay [4] (setting [8]), -17% (inactive) and 61% (inactive); in assay [4] (at 50.0 µM), -6.15% (inactive) and 14.3% (inactive). Besides, the growth inhibition in assay [5] (setting [7]) is -11% (inactive) and 4% (inactive); in assay [5] (setting [8]), -33% (inactive) and 79% (active); in assay [5] (at 50.0 µM), 35.7% (inactive) and 4.05% (inactive); in assay [6] (setting [7]), -7% (inactive) and -2% (inactive); in assay [6] (setting [8]), 8% (inactive) and 73% (active); in assay [6] (at 50.0 µM), 62.9% (inactive) and 56.9% (inactive).

`CCN1CCC(O)(/C=C/c2ccc(C)cc2)C(C(=O)/C=C/c2ccc(C)cc2)C1` (configuration not stated): the growth inhibition is 20% (inactive) in assay [1] (setting [7]); 98% (active) in assay [1] (setting [8]); 90.1% (active) in assay [1] (at 50.0 µM); 15% (inactive) in assay [2] (setting [7]); 99% (active) in assay [2] (setting [8]); 91.4% (active) in assay [2] (at 50.0 µM). The growth inhibition in assay [3] (setting [7]) was -29% (inactive); in assay [3] (setting [8]), 99% (active); in assay [3] (at 50.0 µM) it was 91.2% (active); in assay [4] (setting [7]), 9% (inactive); in assay [4] (setting [8]), 99% (active); in assay [4] (at 50.0 µM), 91.8% (active). The growth inhibition in assay [5] (setting [7]) is 14% (inactive); in assay [5] (setting [8]), 99% (active); in assay [5] (at 50.0 µM), 90.6% (active); in assay [6] (setting [7]), 24% (inactive); in assay [6] (setting [8]), 98% (active); in assay [6] (at 50.0 µM), 92.7% (active).

On to `CCCCCCCCCCCCCCCCCC(=O)NCCO`, for which the growth inhibition was -3% (inactive) in assay [1] (setting [7]); -6% (inactive) in assay [1] (setting [8]); -12.3% (inactive) and 16.8% (inactive) in assay [1] (at 50.0 µM); -1% (inactive) in assay [2] (setting [7]); -5% (inactive) in assay [2] (setting [8]); -6.6% (inactive) and -7.3% (inactive) in assay [2] (at 50.0 µM). The growth inhibition in assay [3] (setting [7]) was 0% (inactive); in assay [3] (setting [8]) it was -4% (inactive); in assay [3] (at 50.0 µM), -20.2% (inactive) and -8.5% (inactive); in assay [4] (setting [7]), 1% (inactive); in assay [4] (setting [8]) it was -8% (inactive); in assay [4] (at 50.0 µM), -23.9% (inactive) and 37.4% (inactive). The growth inhibition in assay [5] (setting [7]) is 4% (inactive); in assay [5] (setting [8]), 7% (inactive); in assay [5] (at 50.0 µM), -3.75% (inactive) and 1.55% (inactive); in assay [6] (setting [7]), 0% (inactive); in assay [6] (setting [8]) it was -8% (inactive); in assay [6] (at 50.0 µM), 3.7% (inactive) and 10.8% (inactive).

Regarding `CC(NC(=O)/C(C#N)=C/c1ccc2[nH]ccc2c1)c1ccccc1` (configuration not stated), the growth inhibition was 0% (inactive) in assay [1] (setting [7]); 94% (active) in assay [1] (setting [8]); 86.2% (active) in assay [1] (at 50.0 µM); 1% (inactive) in assay [2] (setting [7]); 95% (active) in assay [2] (setting [8]); 90% (active) in assay [2] (at 50.0 µM). Moreover, the growth inhibition in assay [3] (setting [7]) was 16% (inactive); in assay [3] (setting [8]) it was 93% (active); in assay [3] (at 50.0 µM), 88.8% (active); in assay [4] (setting [7]), 7% (inactive); in assay [4] (setting [8]), 91% (active); in assay [4] (at 50.0 µM) it was 86.5% (active). Also, the growth inhibition in assay [5] (setting [7]) is 3% (inactive); in assay [5] (setting [8]) it was 94% (active); in assay [5] (at 50.0 µM), 86.2% (active); in assay [6] (setting [7]), -5% (inactive); in assay [6] (setting [8]), 96% (active); in assay [6] (at 50.0 µM), 86.3% (active).

Consider `CC[N+](CC)=c1ccc2nc3c(cc(N)c4ccccc43)oc-2c1`, for which the growth inhibition in assay [1] (setting [7]) is -8% (inactive); in assay [1] (setting [8]), 42% (inactive); in assay [1] (at 50.0 µM), 71.5% (active) and -20.9% (inactive); in assay [2] (setting [7]), -1% (inactive); in assay [2] (setting [8]) it was 39% (inactive); in assay [2] (at 50.0 µM), 52.5% (inactive) and -17.7% (inactive). For the same compound, the growth inhibition was -9% (inactive) in assay [3] (setting [7]); 42% (inactive) in assay [3] (setting [8]); 38.1% (inactive) in assay [3] (at 50.0 µM); -14% (inactive) in assay [4] (setting [7]); 7% (inactive) in assay [4] (setting [8]); 38% (inactive) in assay [4] (at 50.0 µM). The growth inhibition in assay [5] (setting [7]) was -4% (inactive); in assay [5] (setting [8]), 19% (inactive); in assay [5] (at 50.0 µM), 63% (inactive); in assay [6] (setting [7]), -6% (inactive); in assay [6] (setting [8]) it was 27% (inactive); in assay [6] (at 50.0 µM), 68.8% (inactive) and -28.9% (inactive).
